# According to PubChem BioAssay AID2410 (Southern Research Specialized Biocontainment Screening …, 2010):
# About 2,100 (84%) of roughly 2,500 compounds were called active.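 Rule for the calls: active = toxic compounds, whose cell viability fell below 70% of untreated control cells; inactive = the rest.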 So high a share suggests a set chosen from earlier hits. A selection follows. Results with a measured potency or affinity are listed apart.
# Experiment: HEp-2 cell cytotoxicity, dose response, cytotoxicity control for RSV inhibitor project, HTS (AID 2410);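 note: cells exposed to compound for six days before readout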
# Conditions: HEp-2 viability, luminescence, cytotoxicity counter-screen; series mostly up to 50 µM
row,Structure (SMILES),outcome
1,COCCN(C(=O)CSc1nnc(-c2ccc(C)c(C)c2)o1)c1c(N)n(CC(C)C)c(=O)[nH]c1=O,inactive
2,COc1ccc2[nH]c3c(=S)nc[nH]c3c2c1,inactive
3,c1ccc(N2CCN(Cc3nc4ccccc4[nH]3)CC2)nc1,inactive
4,O=C(OCC(=O)N1CCCC1=O)c1ccc(Cl)cc1[N+](=O)[O-],inactive
5,CC(=O)Nc1ccc(NC(=O)C(C)OC(=O)c2ccccc2C(=O)c2ccc(Cl)c([N+](=O)[O-])c2)cc1 (centres undefined),inactive
6,COc1ccc(C(=O)NCC(=O)N/N=C/c2c(C)[nH]c3ccccc23)cc1OC,inactive
7,COc1cc(O)cc(O)c1C(=O)/C=C/c1ccccc1,inactive
8,COc1ccc(C(CNC(=S)NCc2ccccc2)N2CCCC2)cc1 (centres undefined),inactive
9,COC(=O)C1=C(C)N(Cc2ccccc2)C(=O)N[C@H]1c1ccc(Br)cc1,inactive
10,CC(=O)Nc1ccc(C(=O)OCc2ccc(Cl)cc2)cc1,inactive
11,COc1cc(/C=N/N=C(\N)c2nonc2N)cc(OC)c1OC,inactive
12,COc1cccc(/C=N/N=C(\N)c2nonc2N)c1O,inactive
13,C/C(N)=C(/C#N)C(=O)COc1ncnc2ccccc12,inactive
14,C/C(N)=C(/C#N)C(=O)COc1ncnc2ccc(Br)cc12,inactive
15,C/C(N)=C(/C#N)C(=O)COC(=O)c1cccc(C)c1O,inactive
16,Cc1c(NC(=O)CN2C(=O)NC3(CCCCC3C)C2=O)cccc1[N+](=O)[O-] (centres undefined),inactive
17,Fc1cccc(Nc2nc(-c3ccncc3)nc3ccccc23)c1,inactive
18,COc1ccc(/C(C)=N/NC(=O)CN(c2ccc(OC)cc2)S(=O)(=O)c2ccccc2)cc1,inactive
19,Cc1nc2nc(-c3ccccc3)nn2c(C)c1Cl,inactive
20,O=C(c1cc(-c2ccc(Cl)cc2Cl)on1)N1CCOCC1,inactive
21,Cc1ccc(-c2nc(CCN3C(=O)c4ccccc4C3=O)cs2)cc1,inactive
22,Cc1ccc2c(n1)sc1c(-c3ccc(Br)cc3)c(C#N)c(N)nc12,inactive
23,Nc1ccc(Br)c2c1C(=O)c1ccccc1C2=O,inactive
24,COc1ccc(N(C)C(=O)C2CCCN2S(=O)(=O)c2cccc3nsnc23)c(OC)c1 (centres undefined),inactive
25,COc1ccc(NC(=O)c2cccs2)c([N+](=O)[O-])c1,inactive
26,COc1ccccc1CNC(=O)C1CCN(S(=O)(=O)c2cccc3nonc23)CC1,inactive

row,Structure (SMILES),outcome
1,C/C(NC(=O)c1cccc(F)c1)=C1/C(=O)C[C@@H]2[C@H]1C2(C)C,inactive
2,C/C(N)=C(/C#N)C(=O)CN1C(=O)NC(Cc2c[nH]c3ccccc23)C1=O (centres undefined),inactive
3,O=C(Nc1ccon1)c1sc2ccccc2c1Cl,inactive
4,CS(=O)(=O)NNC(=O)c1cc2cc3ccccc3nc2s1,inactive
5,O=C(Nc1ccc(Cl)cc1)N1CCc2[nH]c3ccccc3c2C1,inactive
6,CCC(=O)Nc1nc(C)c(-c2csc(Nc3ccccn3)n2)s1,inactive
7,Cc1cc(Nc2cccc(Cl)c2)nc(-c2ccccc2O)n1,inactive
8,Cc1cc(Nc2cccc(F)c2)nc(-c2ccccc2O)n1,inactive
9,CC1CCCN(C(=O)COC(=O)c2ccc3[nH]c4c(c3c2)CCCC4)C1 (centres undefined),inactive
10,Cc1cccc(C)c1N=Cc1c(O)n(-c2nccs2)c(=O)c2ccccc12,inactive
11,COc1ccccc1NCC(=O)Nc1cc(S(=O)(=O)N2CCOCC2)ccc1N1CCOCC1,inactive
12,Cc1ccnc(NC(=O)c2cccc(S(=O)(=O)N3CCN(c4ccccc4)CC3)c2)c1,inactive
13,O=C(NCc1ccccc1Cl)C1CCN(S(=O)(=O)c2cccc3nonc23)CC1,inactive
14,COc1ccc2o/c(=N\O)c(C(=O)Nc3ccccc3OC)cc2c1,inactive
15,COc1ccc(C(=O)N/C(=C/c2cccs2)c2nc3ccccc3[nH]2)cc1OC,inactive
16,CSc1nc(N2CCOCC2)nc2ccc(C)cc12,inactive
17,O=C1c2ccccc2C(=O)N1CCCCN(C(=O)c1cc2ccccc2oc1=O)c1ccc(Cl)cc1,inactive
18,COc1ccccc1CNC(=O)C(NS(=O)(=O)c1cccc2nsnc12)C(C)C (centres undefined),inactive
19,CCC(C)n1ncn(-c2ccc(N3CCN(c4ccc(OCC5COC(Cn6cncn6)(c6ccc(Cl)cc6Cl)O5)cc4)CC3)cc2)c1=O (centres undefined),inactive
20,Brc1cnc(N2CCOCC2)nc1N1CCCCC1,inactive
21,CCOc1ccc(CNC(=O)CCCn2nc(CC)n3c(cc4occc43)c2=O)cc1,inactive
22,N#Cc1ccccc1Cn1c(=O)oc2ccccc21,inactive
23,COC(=O)c1ccc(Oc2nc(N3CCCCC3)nc(N3CCOCC3)n2)cc1,inactive
24,CCCCNC(=O)CC1N=C2c3ccccc3N=C(SCC(=O)Nc3ccc(OC)cc3)N2C1=O (centres undefined),inactive
25,O=C(/C=C/c1ccc(O)c(O)c1)OC1C(O)CC(OC(=O)/C=C/c2ccc(O)c(O)c2)(C(=O)O)CC1O (centres undefined),inactive
26,N#Cc1ccccc1NC(=O)c1ccc2c(Cl)c3c(nc2c1)CCCC3,inactive

row,Structure (SMILES),outcome
1,CC(=O)N1N=C(c2ccc(C)cc2)OC1c1cccnc1 (centres undefined),inactive
2,OCc1cn(-c2ccccc2)nc1-c1ccc(Br)cc1,inactive
3,COc1ccc(-c2nn(-c3ccccc3)cc2/C=N/O)cc1,inactive
4,O=[N+]([O-])c1ccc(N/N=C/c2ccccc2)cc1,inactive
5,CC(Oc1ccc(F)cc1)C(=O)Nc1ccc2ccccc2c1 (centres undefined),inactive
6,Cc1c(C)n(C)c2ccc([N+](=O)[O-])cc12,inactive
7,O=c1c2sccc2n(Cc2cc(=O)n3ccccc3n2)c(=O)n1-c1ccccc1,inactive
8,CN(Cc1nc2ccccc2c(=O)[nH]1)C(=O)c1cc(C2CC2)nn1-c1ccccc1,inactive
9,CCN(Cc1nc2ccccc2c(=O)[nH]1)C(=O)c1cc(C2CC2)nn1-c1ccccc1,inactive
10,COc1ccccc1/C=C/C(=O)NCC(=O)N/N=C(/C)c1ccc(Cl)cc1,inactive
11,Cc1nn2c(-c3ccc(F)cc3)ccnc2c1Br,inactive
12,CC(=O)c1sc(-c2ccccc2Cl)nc1C,inactive
13,O=C(Nc1ccon1)c1ccc(N2CCCCC2)c([N+](=O)[O-])c1,inactive
14,c1csc(-c2nc3c4ccccc4c4ccccc4c3[nH]2)c1,inactive
15,Cc1c(SCCO)c(=O)[nH]c2cc3c(cc12)OCO3,inactive
16,O=C(/C=C/c1ccc(O)c(O)c1)O[C@@H]1C[C@](O)(C(=O)O)C[C@@H](O)[C@H]1O,inactive
17,COc1ccc2cc(CN(CCc3ccccc3)Cc3nnnn3Cc3ccco3)c(=O)[nH]c2c1,inactive
18,CCOC(=O)c1c(C)[nH]c(C(=O)COC(=O)C2(C)CC2(Cl)Cl)c1C (centres undefined),inactive
19,O=c1nc(Nc2ccc(OCc3ccccc3)cc2)sc2ncccc12,inactive
20,Cc1csc(N(C)C(=O)CSc2nnc(COc3ccccc3C)o2)n1,inactive
21,COC(=O)c1ccc(NC2c3ncccc3C(=O)N2Cc2cccs2)cc1 (centres undefined),inactive
22,Cc1[nH]c2ccccc2c1C(=O)CSc1ccccn1,inactive
23,CSc1nc2ccc(Nc3nc(N4CCOCC4)nc(N4CCOCC4)n3)cc2s1,inactive
24,Cc1ccc(Nc2nc(N3CCOCC3)nc(N3CCOCC3)n2)cc1Cl,inactive
25,O=C(c1ccccc1Cl)N1CCN(c2ccccn2)CC1,inactive
26,CSc1nnc(Cn2c(=O)sc3ccccc32)n1CCc1ccccc1,inactive

row,Structure (SMILES),outcome
1,CCOC(=O)CSc1nnc(CNC(=O)c2ccc([N+](=O)[O-])cc2)n1C,inactive
2,C#CCOCCOCCOCCNc1nc(N2CCN(C(=O)CCCCCCCCCCNC(=O)[C@@H]([C@H](C)O)n3cc(C)nn3)CC2)nc(N2CCN(C(=O)CCCCCCCCCCNC(=O)[C@@H]([C@H](C)O)n3cc(C)nn3)CC2)n1,inactive
3,Cc1ccccc1NC(=O)COC(=O)Cc1ccsc1,inactive
4,COc1ccc(S(=O)(=O)N2CCN(CCO)CC2)cc1-c1nnc2c3ccccc3c(C)nn12,inactive
5,Cc1cc(N2C(=O)CC(N3CCN(c4ccc(C(=O)c5cccs5)cc4)CC3)C2=O)no1 (centres undefined),inactive
6,C/C(=N/OCO/N=C(/C)c1ccc(F)cc1)c1ccc(F)cc1,inactive
7,O=c1c(OC2OC(CO)C(O)C(O)C2OC2OC(CO)C(O)C(O)C2OC2OC(CO)C(O)C(O)C2O)c(-c2ccc(O)c(O)c2)oc2cc(O)cc(O)c12 (centres undefined),inactive
8,CCC(=O)Nc1ccc(C(=O)OCc2ccccc2Cl)cc1,inactive
9,Cc1ccc(-n2c(=O)c3sccc3n(Cc3cc(=O)n4ccccc4n3)c2=O)cc1F,inactive
10,COc1ccc(Br)cc1/C=C/C(=O)Nc1ccc2ccccc2c1,inactive
11,CCOc1cc(/C=N\Nc2nc(Nc3ccccc3)nc(N3CCOCC3)n2)ccc1OC(=O)c1ccco1,inactive
12,S=C(NCCc1ccccc1)N/N=C/c1cccc(Cl)c1Cl,inactive
13,c1ccc2c(c1)OCCc1c-2[nH]c2ccccc12,inactive
14,COC(=O)c1ccc(Cn2c(CN3CCOCC3)nc3ccccc3c2=O)o1,inactive
15,CCn1c(=NC(=O)c2ccco2)sc2cccc(F)c21,inactive
16,CC(=NCc1ccco1)C1=C(O)c2ccccc2C1=O,inactive
17,Cn1nnc(-c2ccc(OCc3ccccc3F)cc2)n1,inactive
18,CC/C(=N\Nc1ccc([N+](=O)[O-])cc1)c1ccccc1,inactive
19,COC(=O)c1cc2n3ccccc3c(C)c(-c3ccccc3)c-2c1C(=O)OC,inactive
20,CCOc1ccc2nc(NC(=O)C(CCSC)NS(=O)(=O)c3cccs3)sc2c1 (centres undefined),inactive
21,O=C(CSc1ccccn1)Nc1nc2c(ccc3ccccc32)s1,inactive
22,Cc1ccc(-c2nc3c(c(=O)c4ccccc4n3C)c(=O)n2Cc2ccco2)cc1,inactive
23,COCCn1c(-c2ccccc2Cl)nc2c(c(=O)c3ccccc3n2C)c1=O,inactive
24,COCCn1c(-c2cccc(Br)c2)nc2c(c(=O)c3ccccc3n2C)c1=O,inactive
25,COc1ccc(Cn2c(-c3ccccc3C)nc3c(c(=O)c4ccccc4n3C)c2=O)cc1,inactive
26,Nn1c(COc2ccccc2)nc2ccccc2c1=O,inactive
